Values without a mark were called inactive. Where a call stands in place of a potency, no number is given. For some of these results: Potency and affinity values are given separately. Calls of active or inactive are those of the source. Unless noted, no rule for the calls is given here.
What was measured:
[1] = antimalarial activity against Dd2 strain (AID 2302;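 active = growth inhibition above 50% at the single 2 µM test dose, taken to imply half-maximal potency below 2 µM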); conditions: P. falciparum Dd2 in RBCs, LDH growth readout, 72 h; at 2 µM; stronger effect = higher value
[2] = human hepatoma cell viability loss – ATP luminescence, cytotoxicity control for P. falciparum antimalarial project, primary screen (AID 2303;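 active = inhibition above 50%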); conditions: HepG2 viability, 24-48 h, at 10 µM, stronger effect = higher value
[3] = molecular target: L-lactate dehydrogenase (Plasmodium falciparum (isolate CDC / Honduras)) (UniProt Q27743); experiment: PfLDH activity inhibition – cell lysate, 3D7 strain, counter-screen for P. falciparum growth inhibition project (AID 2304); conditions: P. falciparum 3D7 crude extract, LDH APAD/NBT absorbance; at 2 µM; stronger effect = higher value
Chain of L-lactate dehydrogenase (Plasmodium falciparum (isolate CDC / Honduras)) (Q27743 whole entry, looked up): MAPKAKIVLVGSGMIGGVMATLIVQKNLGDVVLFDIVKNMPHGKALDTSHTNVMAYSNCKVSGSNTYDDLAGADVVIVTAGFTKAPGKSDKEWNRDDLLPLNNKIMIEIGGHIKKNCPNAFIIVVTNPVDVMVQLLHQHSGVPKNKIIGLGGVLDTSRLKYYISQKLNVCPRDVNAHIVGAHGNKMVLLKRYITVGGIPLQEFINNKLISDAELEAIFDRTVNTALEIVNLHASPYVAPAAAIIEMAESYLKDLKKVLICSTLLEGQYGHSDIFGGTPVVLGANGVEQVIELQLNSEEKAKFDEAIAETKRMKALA

[4] = inhibition of 3D7 malaria parasite growth – strain 3D7 (AID 2306); conditions: P. falciparum 3D7 erythrocytic growth, LDH absorbance, 72 h; at 2 µM; stronger effect = higher value
[5] = molecular target: Calcium-dependent protein kinase 1 (Plasmodium falciparum (isolate 3D7)) (UniProt P62344); experiment: PfCDPK1 kinase inhibitors, biochemical, TCAMS library (AID 1159585; cut-off not given, nearly all actives have IC50 up to about 0.98 µM;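 also: inhibitors leave more ATP so luminescence rises with inhibition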); conditions: recombinant PfCDPK1, Kinase-Glo ATP depletion luminescence
Chain of Calcium-dependent protein kinase 1 (Plasmodium falciparum (isolate 3D7)) (P62344 whole entry, looked up): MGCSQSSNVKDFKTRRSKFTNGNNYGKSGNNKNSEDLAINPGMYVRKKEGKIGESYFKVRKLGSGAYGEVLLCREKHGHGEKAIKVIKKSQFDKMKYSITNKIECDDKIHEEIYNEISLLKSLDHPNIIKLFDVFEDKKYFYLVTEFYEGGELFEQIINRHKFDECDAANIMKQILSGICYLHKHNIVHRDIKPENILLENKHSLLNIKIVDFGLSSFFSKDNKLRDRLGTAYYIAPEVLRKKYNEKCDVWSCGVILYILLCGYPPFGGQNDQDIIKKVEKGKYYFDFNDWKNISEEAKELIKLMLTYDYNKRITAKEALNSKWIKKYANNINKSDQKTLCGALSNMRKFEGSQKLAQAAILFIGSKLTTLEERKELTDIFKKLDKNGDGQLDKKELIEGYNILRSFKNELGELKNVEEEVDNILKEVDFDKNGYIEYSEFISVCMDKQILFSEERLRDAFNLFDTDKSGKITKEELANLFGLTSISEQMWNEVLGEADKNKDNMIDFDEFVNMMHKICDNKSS

[6] = molecular target: Plasmodium falciparum protein kinase 6 (PK6, PF3D7_1337100) (UniProt Q8IDW1); experiment: PfPK6 kinase inhibitors, biochemical, TCAMS library (AID 1159586); conditions: recombinant PfPK6, Kinase-Glo ATP depletion luminescence
Chain of Plasmodium falciparum protein kinase 6 (PK6, PF3D7_1337100) (Q8IDW1 1-305): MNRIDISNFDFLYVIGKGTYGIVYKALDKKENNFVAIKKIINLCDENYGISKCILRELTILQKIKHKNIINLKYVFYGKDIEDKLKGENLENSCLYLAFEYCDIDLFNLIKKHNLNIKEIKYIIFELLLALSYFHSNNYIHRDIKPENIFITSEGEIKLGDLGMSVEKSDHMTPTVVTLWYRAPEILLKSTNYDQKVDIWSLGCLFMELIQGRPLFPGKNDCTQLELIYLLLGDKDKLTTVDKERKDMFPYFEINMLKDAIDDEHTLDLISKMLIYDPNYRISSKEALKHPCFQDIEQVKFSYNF

[7] = molecular target: Protein kinase 7 (PK7), Plasmodium falciparum 3D7 (PF3D7_0213400) (UniProt Q7YTF7); experiment: inhibition of Plasmodium PK7 catalytic activity – biochemical, TCAMS antimalarial set, Kinase-Glo luminescence (AID 1159587); conditions: recombinant PfPK7, Kinase-Glo ATP depletion luminescence
Chain of Protein kinase 7 (PK7), Plasmodium falciparum 3D7 (PF3D7_0213400) (Q7YTF7 1-343): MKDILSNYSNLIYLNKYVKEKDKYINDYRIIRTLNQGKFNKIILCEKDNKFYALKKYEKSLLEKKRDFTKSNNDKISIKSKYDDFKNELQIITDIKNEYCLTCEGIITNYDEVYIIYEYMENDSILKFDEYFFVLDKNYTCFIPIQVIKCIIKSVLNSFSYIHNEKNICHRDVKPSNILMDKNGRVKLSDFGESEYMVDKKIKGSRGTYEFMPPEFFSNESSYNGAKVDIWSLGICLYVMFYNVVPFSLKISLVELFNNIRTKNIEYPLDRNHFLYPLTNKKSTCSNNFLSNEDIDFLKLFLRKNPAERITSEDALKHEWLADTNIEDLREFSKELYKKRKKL

[8] = molecular target: Calcium-dependent protein kinase 4 (Plasmodium falciparum (isolate 3D7)) (UniProt Q8IBS5); experiment: PfCDPK4 kinase inhibitors, biochemical, TCAMS library (AID 1159588; cut-off not given, nearly all actives have IC50 up to about 0.91 µM); conditions: recombinant PfCDPK4, Kinase-Glo ATP depletion luminescence
Chain of Calcium-dependent protein kinase 4 (Plasmodium falciparum (isolate 3D7)) (Q8IBS5 whole entry, looked up): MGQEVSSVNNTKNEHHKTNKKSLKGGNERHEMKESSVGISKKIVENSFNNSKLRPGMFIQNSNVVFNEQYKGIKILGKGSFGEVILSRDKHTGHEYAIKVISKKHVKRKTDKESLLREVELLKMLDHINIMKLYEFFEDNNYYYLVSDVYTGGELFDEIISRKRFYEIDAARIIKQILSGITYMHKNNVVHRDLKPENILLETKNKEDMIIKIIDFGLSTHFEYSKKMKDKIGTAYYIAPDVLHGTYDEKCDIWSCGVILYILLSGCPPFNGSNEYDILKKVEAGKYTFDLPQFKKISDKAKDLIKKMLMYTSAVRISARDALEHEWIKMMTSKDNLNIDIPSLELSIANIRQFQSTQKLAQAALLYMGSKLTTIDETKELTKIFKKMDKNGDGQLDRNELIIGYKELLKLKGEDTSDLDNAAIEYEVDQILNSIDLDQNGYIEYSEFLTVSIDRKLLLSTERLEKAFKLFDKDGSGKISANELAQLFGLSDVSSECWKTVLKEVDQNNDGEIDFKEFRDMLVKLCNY

SMILES | growth inhibition [1] | inhibition [2] | inhibition [3] | growth inhibition [4] | outcome [5] | outcome [6] | outcome [7] | outcome [8]
Cc1[nH]c(C)c(-c2ccc(OCCn3cnc(Cl)c3Cl)cc2)c(=O)c1Br | 35% | 2% | 2% | 95% (active) | inactive | inactive | inactive | inactive
O=C(Nc1ccc(Cl)cc1F)NC1CCN(CCCCCNC(=O)[C@@H]2C[C@H]2c2ccc(Cl)c(Cl)c2)CC1 | 27% | 46% | -5% | 101% (active) | inactive | inactive | inactive | inactive
CCC(C)CN1CCN(c2ccc(NC(=O)c3cccs3)cc2)CC1C (stereo not given) | 94% (active) | -3% | 1% | 94% (active) | inactive | inactive | inactive | inactive
O=C(NCCCN1CCC(NC(=O)c2ccc(-c3cccnc3)cc2)CC1)c1ccc(Cl)c(Cl)c1 | 23% | 17% | -5% | 94% (active) | inactive | inactive | inactive | inactive
Cc1cc(NC(=O)NCCN2CCC(NC(=O)c3cccc(Br)c3)C2)c2ccccc2n1 (stereo not given) | 60% (active) | -2% | -1% | 100% (active) | inactive | inactive | inactive | inactive
O=C(NC1CCN(c2ccnc(Nc3ccc(F)cc3)n2)C1)c1cc2ccccc2s1 (stereo not given) | 80% (active) | 6% | -8% | 99% (active) | inactive | inactive | inactive | inactive
COc1ccc(NC(=O)Nc2ccc(Nc3nc(C)cc(N4CCCC4)n3)cc2)cc1 | 100% (active) | 14% | -2% | 101% (active) | inactive | inactive | inactive | inactive
CC(C)(C)c1cc(C(=O)N2CCN(c3nccnc3C#N)CC2)n(Cc2ccccc2)n1 | 93% (active) | -11% | -9% | 100% (active) | inactive | inactive | inactive | inactive
COc1ccc(C=Cc2cc(N)c3ccccc3n2)cc1Br | 88% (active) | 55% (active) | 2% | 101% (active) | inactive | inactive | inactive | inactive
Cn1nc(C(F)(F)F)c(-c2ccc(F)cc2)c1NC(=O)Nc1ccc(F)cc1 | 99% (active) | 5% | -2% | 100% (active) | inactive | inactive | inactive | inactive
CC(Oc1c(C2CCN(CCCCNC(=O)c3ccc(-c4ccc(C#N)cc4)cc3)CC2)ccc2c1CCCC2)C(N)=O (stereo not given) | 83% (active) | 41% | -3% | 100% (active) | inactive | inactive | inactive | inactive
CC(C)Sc1nncc(-c2cnnc(SC(C)C)n2)n1 | 100% (active) | -1% | 2% | 101% (active) | inactive | inactive | inactive | inactive
Cc1ccc(C(=O)NC2C(=O)NC2c2ccccc2)c(C)c1 (stereo not given) | -1% | 7% | -4% | 90% (active) | inactive | inactive | inactive | inactive
CCCc1ccc(NC(=O)c2cccc(CN3CCCN(Cc4cccc(C#N)c4)CC3)c2)cc1 | 0% | 20% | -4% | 85% (active) | inactive | inactive | inactive | inactive
Cc1ccc(C)c(CN2CCC(CNC(=O)c3cc4ccc5cccnc5c4[nH]3)CC2)c1 | 10% | 25% | -3% | 95% (active) | inactive | inactive | inactive | inactive
CC(C)c1cn2c3c(cc(C(=O)N[C@@H](Cc4ccccc4)[C@H](O)CNC4CCCCC4)cc13)N(C)S(=O)(=O)CC2 | 99% (active) | 9% | 0% | 98% (active) | inactive | inactive | inactive | inactive
CCCCCc1cc(O)c2c(c1)OC(C)(C)C=C2C1=CCN(Cc2ccsc2)CC1 | 48% | 20% | -1% | 98% (active) | inactive | inactive | inactive | inactive
O=C(NCc1ccccc1S(=O)c1ccccc1CO)C(F)(F)F (stereo not given) | 2% | 50% (active) | 0% | 98% (active) | inactive | inactive | inactive | inactive
COc1ccc(N2C(=O)C3C(C2=O)C2(C)c4ccccc4C3(C)c3ccccc32)c([N+](=O)[O-])c1 (stereo not given) | 54% (active) | 11% | 7% | 99% (active) | inactive | inactive | inactive | inactive
CN(C)c1ccc2c(c1)Sc1cc(N(C)C)ccc1N2C(=O)CCCC(=O)O | 81% (active) | -4% | -6% | 96% (active) | inactive | inactive | inactive | inactive
